Assay results taken from PMC5540273 (PLoS ONE, 2017).

Assays:
Conditions in all cases: concentration: 1 μM, replicates: in singlicate; n = 1
HIPK2 = system: HIPK2
HIPK3 = system: HIPK3
HIPK4 = system: HIPK4
HPK1 = system: HPK1
HUNK = system: HUNK
ICK = system: ICK
IGF1R = system: IGF1R
IKK-alpha = system: T1, IKK-alpha
T1 construct: gene CHUK

IKK-beta = system: T2, IKK-beta
T2 construct: gene IKBKB

IKK-epsilon = system: T3, IKK-epsilon
T3 construct: gene IKBKE

INSRR = system: INSRR
INSR = system: INSR
IRAK1 = system: IRAK1
IRAK3 = system: IRAK3
IRAK4 = system: IRAK4
ITK = system: ITK
[1] = system: JAK1(JH1domain-catalytic)
[2] = system: JAK1(JH2domain-pseudokinase)
[3] = system: JAK2(JH1domain-catalytic)
[4] = system: JAK3(JH1domain-catalytic)
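Also: KINOMEscan kinase panel screen.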

Row | SMILES | %Inh (HIPK2) [%] | %Inh (HIPK3) [%] | %Inh (HIPK4) [%] | %Inh (HPK1) [%] | %Inh (HUNK) [%] | %Inh (ICK) [%] | %Inh (IGF1R) [%] | %Inh (IKK-alpha) [%] | %Inh (IKK-beta) [%] | %Inh (IKK-epsilon) [%] | %Inh (INSRR) [%] | %Inh (INSR) [%] | %Inh (IRAK1) [%] | %Inh (IRAK3) [%] | %Inh (IRAK4) [%] | %Inh (ITK) [%] | %Inh [1] [%] | %Inh [2] [%] | %Inh [3] [%] | %Inh [4] [%]
1 | COc1ccc(Nc2nccc(N3CCC(NC(=O)c4cccc(NC(C)=O)c4)C3)n2)cc1 (stereo not drawn) [GSK1379732] | 13 | 0 | 0 | 43 | 28 | 0 | 0 | 0 | 0 | 19 | 0 | 0 | 24 | 0 | 0 | 0 | 15 | 0 | 22 | 0
2 | CCCc1ccc(S(=O)(=O)NC2CCN(c3ccnc(Nc4ccc(OC)cc4)n3)C2)cc1 (stereo not drawn) [GSK1379737] | 0 | 8 | 0 | 31 | 10 | 0 | 8 | 36 | 0 | 0 | 0 | 0 | 39 | 0 | 24 | 14 | 34 | 0 | 73 | 0
3 | CCC(CC)(CC)n1cnc2c(N)ncnc21 [SKF-97620] | 10 | 19 | 8 | 0 | 34 | 32 | 0 | 30 | 8 | 0 | 4 | 0 | 33 | 0 | 0 | 9 | 10 | 0 | 22 | 22
4 | CS(=O)(=O)CCNCc1nc(-c2ccc3ncnc(Nc4ccc(OCc5cccc(F)c5)c(Cl)c4)c3c2)cs1.Cl [GW583340] | 0 | 0 | 0 | 33 | 0 | 0 | 0 | 3 | 6 | 7 | 0 | 1 | 0 | 0 | 5 | 0 | 24 | 0 | 0 | 0
5 | CS(=O)(=O)CCNCc1ccc(-c2ccc3ncnc(Nc4ccc(OCc5ccccc5)c(Cl)c4)c3c2)o1.Cl [GW574783] | 13 | 18 | 18 | 22 | 14 | 0 | 13 | 0 | 0 | 7 | 24 | 7 | 0 | 12 | 0 | 0 | 9 | 0 | 14 | 0
6 | Oc1ccc2ncnc(Nc3ccc(OCc4ccccc4)cc3)c2c1 [GI262866] | 58 | 6 | 0 | 41 | 8 | 7 | 0 | 7 | 16 | 0 | 18 | 0 | 0 | 0 | 5 | 4 | 12 | 0 | 0 | 0
7 | COc1ccc(Nc2nccc(N3CCC(NC(=O)Nc4ccc5c(c4)OCO5)C3)n2)cc1 (stereo not drawn) [GSK1379745] | 0 | 23 | 9 | 67 | 11 | 0 | 0 | 7 | 9 | 12 | 0 | 0 | 11 | 11 | 6 | 6 | 0 | 0 | 19 | 0
8 | Cl.Cn1ccc(-c2cccc(Nc3ccnc4cc(-c5nccs5)ccc34)c2)n1 [GW525701] | 0 | 0 | 0 | 34 | 22 | 11 | 21 | 30 | 11 | 31 | 0 | 0 | 41 | 0 | 15 | 7 | 18 | 0 | 0 | 0
9 | CC(C)(C)c1ccc(-n2cnc3c(N)ncnc32)cc1 [SKF-97263] | 0 | 6 | 0 | 60 | 14 | 17 | 11 | 0 | 7 | 19 | 6 | 21 | 0 | 7 | 0 | 6 | 7 | 82 | 24 | 0
10 | OCCOCCn1ccc2ncnc(Nc3ccc(Oc4cccc(Cl)c4)c(Cl)c3)c21 | 0 | 0 | 0 | 0 | 7 | 0 | 0 | 0 | 0 | 0 | 0 | 0 | 0 | 0 | 0 | 0 | 0 | 38 | 0 | 0
11 | Cl.c1ccc(Cn2ncc3cc(Nc4ncnc5ccccc45)ccc32)cc1 [GW273749] | 0 | 0 | 0 | 20 | 0 | 0 | 0 | 0 | 31 | 24 | 0 | 3 | 0 | 0 | 9 | 0 | 8 | 0 | 11 | 0
12 | CSc1nn2c(=O)cc(N3CCOCC3)nc2n1Cc1cccc(Cl)c1Cl [GSK2347225] | 0 | 17 | 2 | 25 | 25 | 0 | 0 | 0 | 0 | 28 | 0 | 17 | 0 | 0 | 0 | 13 | 24 | 0 | 18 | 0
13 | Cl.Fc1ccccc1COc1ccc(Nc2ncnc3ccc(-c4nnc(C(F)(F)F)o4)cc23)cc1Cl [GW424170] | 0 | 0 | 0 | 20 | 3 | 0 | 11 | 0 | 0 | 0 | 0 | 0 | 0 | 0 | 0 | 4 | 7 | 0 | 6 | 0
14 | Nc1nccc2scc(-c3ccc4c(c3)CCN4C(=O)Cc3cc(F)ccc3F)c12 [GSK2587663] | 0 | 6 | 0 | 28 | 14 | 0 | 13 | 5 | 0 | 5 | 0 | 0 | 17 | 10 | 7 | 18 | 14 | 0 | 0 | 0
15 | Nc1nc(-c2ccc3c(N)n[nH]c3c2)cc(N2CCC[C@@H](C(=O)Nc3ccccc3)C2)n1.O=C(O)C(F)(F)F.O=C(O)C(F)(F)F [GSK2288359] | 0 | 6 | 1 | 32 | 0 | 12 | 100 | 0 | 0 | 29 | 0 | 9 | 0 | 0 | 0 | 0 | 14 | 23 | 100 | 0
